Screening results: PubChem BioAssay, several laboratories
ROMK mod: human ROMK K+ channel modulation, primary screen | P48048 | Tet-inducible ROMK, thallium flux fluorescence; actives lie on both sides | B-score at 10 µM | actives 2% (n = 130,000);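 active = signal ratio slope over the read window, or its plate-corrected B-score, at least 3 SD from the plate mean, either direction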;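 note: B-score of the F/F0 ratio slope over 7 to 12 s after thallium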
Target sequence (P48048 whole entry, looked up): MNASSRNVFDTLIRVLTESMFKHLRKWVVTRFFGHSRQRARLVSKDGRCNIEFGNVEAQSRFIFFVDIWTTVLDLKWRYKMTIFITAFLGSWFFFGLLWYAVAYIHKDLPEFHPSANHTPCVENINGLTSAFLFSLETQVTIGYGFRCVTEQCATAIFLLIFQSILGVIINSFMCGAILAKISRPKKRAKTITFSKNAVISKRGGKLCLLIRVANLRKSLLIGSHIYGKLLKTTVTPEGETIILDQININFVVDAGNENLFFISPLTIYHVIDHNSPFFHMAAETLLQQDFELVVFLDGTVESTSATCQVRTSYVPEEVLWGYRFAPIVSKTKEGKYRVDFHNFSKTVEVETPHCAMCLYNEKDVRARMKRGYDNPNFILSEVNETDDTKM
Insulin prom up: MIN6 insulin promoter up-regulation; MIN6 insulin promoter-GFP reporter, high-content imaging; stronger effect = higher value; actives 0.3% (n = 190,000); AID 1625; z-score at 5 µM;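 active = z-score above 3 at 5 µM with at least 500 cells counted in the well; inconclusive = wells under 500 cells, flagged as cytotoxic or low count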
KCC2 mod: modulates chloride dependent transport by human KCC2; Q9H2X9; KCC2 cells, thallium flux FluoZin-2 fluorescence; B-score of Tl+ flux slope (higher = more flux/activation; lower = inhibition) at 10 µM; actives 2.2% (n = 190,000);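 active = thallium flux slope and its plate-corrected score both differing from the plate sample mean at a set confidence after two filtering rounds, in either direction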;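 note: slope of fluorescence scaled to starting intensity during 10 to 20 s after thallium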
WT yeast gro inh: growth inhibition of WT yeast, mitochondrial fusion screen; mitochondrial fusion phenotypic screen, WT strain; inhibition, % at 10 µM; actives 2.1% (n = 190,000); AID 1362; in the data active = inhibition above about 58%; tested in S. cerevisiae
L major viab: Leishmania major promastigote growth inhibition. Leishmania major promastigotes, resazurin fluorescence viability. inhibition, % at 10 µM. actives 9% (n = 200,000). AID 1063; in the data active = inhibition above about 50%;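 note: promastigotes grown with compound for 44 hours at 28 °C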
INS promoter inh: TRM-6 insulin promoter activity inhibition; TRM-6 cells (human fetal islet line), insulin promoter-eGFP reporter, imaging; reporter expression induced with tamoxifen; inhibition, % at 2 µM; actives 0.9% (n = 130,000); AID 1273;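 active = inhibition above the mean plus 3 SD, with well images judged a real hit on visual review, cut at about 60% in these data, passing the limit was not always enough; inconclusive = inhibition over the cutoff but images rejected on review; inactive = inhibition not above the cutoff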
Hits are given with their value; - = inactive; ? = inconclusive; . = not tested or not shown. The list is not random: actives were taken first. Their share in the collection is about 12%.

SMILES	ROMK mod	Insulin prom up	KCC2 mod	WT yeast gro inh	L major viab	INS promoter inh
COCC(C)n1c(C)cc(C(=O)COC(=O)c2ccc(N3CCCC3=O)cc2)c1C (stereo not given)	.	-	-	-	68.5	-
CCOC(=O)c1c(NC(=S)Nc2ccccc2)sc2c1CC(C)(C)SC2	-	-	-	-	-	-
O=C(Nc1cccc(-c2nnc(-c3ccco3)o2)c1)c1ccccc1	-	-	-	-	-	.
COC(=O)c1cc(NS(=O)(=O)c2ccc(NCc3cccnc3)c([N+](=O)[O-])c2)cc(C(=O)OC)c1	.	-	-	-	-	.
CCOc1ccc(/C=C2\SC(N3CCc4ccccc4C3)=NC2=O)cc1	.	-	-	-	-	-
COc1cccc(N=c2oc3ccccc3cc2-c2nc3ccccc3[nH]2)c1	-	-	-	-	-	83
COc1cc(NC2=Nc3cccc4cccc2c34)cc(OC)c1OC	-	-	-	-	56	-
O=S(=O)(c1ccccc1)c1nc(-c2cccs2)oc1NCC1CCCO1 (stereo not given)	.	.	-	-	86	-
COc1cccc(/C=C2/CN(C)CC3=C2OC(N)=C(C#N)C3c2cccc(OC)c2)c1 (stereo not given)	-	.	-	-	53	-
Cc1cc2c(cc(C(=O)NCCCN3CCOCC3)n2Cc2ccc(Cl)cc2)o1	-	-	-	-	99	-
COc1ccc(/C=C/C(=O)N2CCCc3ccccc32)cc1	.	-	-	-	60.1	-
O=C(NCC(c1cccnc1)N1CCN(c2ccccc2)CC1)c1ccco1 (stereo not given)	-	.	-	.	89	-
CC1(C)c2ccccc2N2CC(=O)NC21/C=C/c1ccco1 (stereo not given)	.	3.3	-	-	-	-
Cc1ccc(NS(=O)(=O)c2cc(C(=O)NCCSc3ccc(C)cc3)ccc2C)cc1	-	-	.	-	100	.
Cc1nc(NC2=NCN(C3CCCCC3C)CN2)nc2ccccc12 (stereo not given)	.	-	-	86	-	-
Cc1c(NC(=S)N/N=C\c2ccccc2O)c(=O)n(-c2ccccc2)n1C	-	-	-	-	-	.
Cc1ccc(-c2noc(CSc3nnc(Cc4cccs4)n3-c3ccccc3)n2)cc1	.	-	-	-	-	.
Cc1ccc(S(=O)(=O)NCC(=O)N2CCN(c3ccccc3F)CC2)cc1	-	-	-	-	-	-
Cc1ccc(S(=O)(=O)N(CC(=O)NCCC2=CCCCC2)Cc2ccccc2F)cc1	.	-	-	61	-	-
COc1ccc2c(c1)CC/C(=C\c1ccc(C)o1)C2=O	-	-	-	.	.	.
Cc1oc(-c2cccc(C(F)(F)F)c2)nc1CN1CCC[C@H]1CO	-	-	-	-	-	.
Oc1ccc(/C=N/NC(=S)Nc2cccnc2)cc1	.	-	-	.	.	.
CC1=CN2C(=N)/C(=C/c3ccco3)C(=O)N=C2S1	.	-	-	-	-	-
Cc1cc(=O)[nH]c(N=N/C(=N/Nc2ccc(O)cc2)c2ccccc2)n1	-	-	-	-	94	-
O=C(CCN1CCC(c2ccccc2)C1)c1ccc2c(c1)OCCO2 (stereo not given)	-	-	.	-	101	.
SMILES	ROMK mod	Insulin prom up	KCC2 mod	WT yeast gro inh	L major viab	INS promoter inh
CCOC(=O)c1c(CN2CCC(C)CC2)n(C)c2cc(Br)c(OC)cc12	-	-	-	.	.	.
O=C(NC(=S)NCC1CCCO1)c1ccco1 (stereo not given)	-	-	-	-	-	-
O=C(O)CC1(CC(=O)Nc2cc(C(F)(F)F)cc(C(F)(F)F)c2)CCCCC1	-	-	-	.	.	.
S=C(NCc1ccccc1)NCc1cccc(CNC(=S)NCc2ccccc2)c1	.	-	-	-	85	-
O=C(CSc1ccc2nnc(-c3cccnc3)n2n1)NCC1CCCO1 (stereo not given)	.	-	-	-	-	.
Cc1ccc(N2CCCn3c2nc2c3c(=O)n(CC(=O)OCc3ccccc3)c(=O)n2C)cc1C	.	-	.	.	.	.
COc1cc(N/N=C/c2ccccc2O)ncn1	-	-	-	-	82	-
O=C1/C(=C\c2cccnc2)CCc2ccccc21	-	-	-	-	100	.
CCOC(=O)CC(NC(=O)C(CC)c1ccccc1)c1ccccc1Cl (stereo not given)	-	-	-	-	95	-
Cc1ccc2nc(N(CCCN(C)C)C(=O)COc3ccc(Cl)cc3)sc2c1	-	-	-	91.0	-	-
CCNCCOC(c1ccccc1)c1ccccc1	-	.	-	-	-	-
COc1ccc(NC(=O)C(=O)NCCC2=CCCCC2)c(OC)c1	-	-	-	-	55	-
O=C(CCNc1ccc(Cl)cc1)c1cccs1	.	-	-	-	-	.
CCc1ccc2c(c1)C1(NN=C(c3cccc4ccccc34)S1)C(=O)N2 (stereo not given)	-	.	-	-	99	-
O=C(CCCCCN1C(=O)CCC1=O)Nc1ccc(Br)cc1F	-	.	-	-	-	-
O=S(=O)(c1ccc(Cl)cc1)n1c(Cc2ccccc2)nc2ccccc21	-	-	-	-	-	-
CC1CCN(C(=O)c2[nH]cnc2C(=O)N[C@@H](C)C(=O)OC(C)(C)C)CC1	.	-	-	.	.	.
S=C(NCc1ccccc1)Nc1ccc(Cl)cc1	-	-	-	-	-	.
CN(C)CC#CCOC(c1ccccc1)c1ccccc1	-	-	-	-	99	.
O=C1c2oc3ccc(Cl)cc3c(=O)c2C(c2ccco2)N1CCN1CCOCC1 (stereo not given)	.	-	5.6	-	-	.
Cc1cc(C#N)c(C)c(SCc2[nH]nc3c2C(c2ccccc2)C(C#N)=C(N)O3)n1 (stereo not given)	-	.	-	-	-	-
c1ccc2c(c1)C(=Nn1cnnc1)c1ccccc1-2	-	-	-	-	-	-
Cc1nc(-c2ccncc2)sc1C(=O)Nc1ccc(Br)cc1	-	-	-	-	-	.
COCCCN(C(=S)Nc1c(C)cc(C)cc1C)C(C)c1ccccn1 (stereo not given)	-	-	-	-	52	-
OCC1(Cc2ccccc2)CCCN(Cc2ccn[nH]2)C1 (stereo not given)	-	-	-	-	-	-
SMILES	ROMK mod	Insulin prom up	KCC2 mod	WT yeast gro inh	L major viab	INS promoter inh
CCc1cccc(C)c1NC(=S)NCCc1c(C)[nH]c2ccc(C)cc12	-	-	-	62	-	-
COc1oc(-c2ccccc2C)nc1C(F)(F)F	.	-	-	-	-	-
CCCn1c(O)c(N=NC(=O)c2ccco2)c2ccccc21	-	-	18	-	68	-
O=C(NCC1COc2ccccc2O1)c1ccc(NC(=O)c2ccco2)cc1 (stereo not given)	-	-	-	-	55.1	-
Cc1ccc2cccnc2c1N	-	-	-	-	-	-
Cc1cc2oc(=O)cc(CSc3nnc(C)n3N)c2cc1C(C)C	.	-	-	-	-	-
COC(=O)c1c(NC(=O)CN2CCC3(O)CCCCC3C2c2ccc(OC)cc2OC)sc(C)c1C (stereo not given)	-	-	-	59.3	61.8	.
Cc1occc1C(=O)NNC(=O)COc1ccc(Br)cc1Br	-	-	-	-	-	-
Cc1ccc(-n2cc(C(=O)c3ccc(F)cc3)nn2)cc1Cl	-	-	.	68.4	-	.
